# PHOSPHO1 block: PubChem AID 1565; recombinant PHOSPHO1, absorbance phosphatase assay; hit rate 1.1% among 290,000; Phosphoethanolamine/phosphocholine phosphatase (Homo sapiens), Q8TCT1; inhibition, % at 13.3 µM; in the data active = inhibition above about 60%
# HNF4A DNA FP: change in binding of human HNF4A to DNA, primary screen, biochemical, fluorescence polarization, FITC-DNA | Hepatocyte nuclear factor 4-alpha (Homo sapiens), P41235 | activity change, % at 10 µM | 1 h | hit rate 0.3% among 360,000; in the data active = activity change above about 30%, passing the limit was not always enough
# Target sequence (P41235 whole entry, looked up): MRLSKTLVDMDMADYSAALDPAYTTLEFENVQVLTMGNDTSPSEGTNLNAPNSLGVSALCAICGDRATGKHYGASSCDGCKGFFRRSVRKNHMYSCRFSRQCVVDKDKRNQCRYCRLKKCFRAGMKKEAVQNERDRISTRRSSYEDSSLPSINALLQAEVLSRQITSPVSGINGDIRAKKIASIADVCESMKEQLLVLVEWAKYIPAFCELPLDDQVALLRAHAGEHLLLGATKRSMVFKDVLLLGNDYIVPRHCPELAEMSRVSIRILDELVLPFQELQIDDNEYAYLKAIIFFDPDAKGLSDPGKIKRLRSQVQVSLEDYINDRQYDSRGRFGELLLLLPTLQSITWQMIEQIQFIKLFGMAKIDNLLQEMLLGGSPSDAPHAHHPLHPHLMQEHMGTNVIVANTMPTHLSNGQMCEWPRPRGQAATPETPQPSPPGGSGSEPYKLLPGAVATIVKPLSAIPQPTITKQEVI
# NRP1-CendR mod: modulators of CendR peptide binding to NRP-1, primary screen, biochemical, fluorescence polarization, uHTS | Neuropilin-1 (Homo sapiens), O14786 | hit rate 0.85% among 360,000 | FAM-RPARPAR peptide binding to NRP-1 | inhibition, % at 25 µM;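 active = inhibition or corrected inhibition above about 18%, plus a signal ratio from 0.5 to 1.5, limit read from the data, passing the limit was not always enough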
# TPT1 inhibitor: Candida albicans TPT1 enzyme inhibitors, primary screen, biochemical, fluorescence polarization; tRNA 2'-phosphotransferase TPT1 (Candida albicans SC5314); recombinant caTPT1, FP RNA substrate dephosphorylation; inhibition, % at 5 µM; hit rate 0.81% among 300,000;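 active = inhibition above the mean of all tested compounds plus 3 SD, set per screening campaign, cut at about 24% in these data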;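 note: plate controls were DMSO alone for no effect and ferristatin control at 100 nM for full effect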
# Rpn11 block: Rpn11 (PSMD14) deubiquitinase inhibitors, primary screen, biochemical, fluorescence polarization, uHTS; 26S proteasome non-ATPase regulatory subunit 14 (Homo sapiens), O00487; human 26S proteasome, Ub4-pepOG fluorescence polarization; 20S core pre-blocked with epoxomicin; inhibition, % at 20 µM; hit rate 0.59% among 360,000;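 active = inhibition at 20 µM, scaled to each plate's controls, above about 33%, limit read from the data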
# Fh CTSL1 inh: Fasciola hepatica cathepsin L1 inhibitors, primary screen, counter-screen for PFM18AAP inhibitor project, biochemical, QFRET, fluorogenic peptide substrate; recombinant F. hepatica cathepsin L1, Z-Leu-Arg-MCA fluorescence; inhibition, % at 5.96 µM; hit rate 0.49% among 300,000; AID 1906, 2009;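 active = inhibition above the mean of all tested compounds plus 3 SD, set per screening campaign, cut at about 17% in these data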;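 note: 0% = plate median of test compound wells and 100% = 1 µM Z-Phe-Ala-diazomethylketone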
# Active calls of the source: *; · = no result given. A selection: hits, their analogues and other compounds. The true share with any hit is near 3.3%.
SMILES,PHOSPHO1 block,HNF4A DNA FP,NRP1-CendR mod,TPT1 inhibitor,Rpn11 block,Fh CTSL1 inh
COc1ccc(/C=C2\SC(=S)N(NC(=O)c3csc4c3CCCC4)C2=O)cc1,71.7*,1.7,1.4,-2.0,4.4,4.2
COc1ccc(C2C3=C(CC(C)(C)CC3=O)N(CC(=O)O)C3=C2C(=O)CC(C)(C)C3)cc1OC,46.6,3.0,17.0,-1.3,4.6,19.6*
Cc1cccc(OCc2n[nH]c(=S)o2)c1,97.5*,-1.1,-9.5,3.4,-3.6,-4.9
O=C(NC(Cc1ccccc1)C(=O)O)/C(=C\c1cccc([N+](=O)[O-])c1)NC(=O)c1ccco1 (centres undefined),52.7,-0.5,-5.6,-0.9,-8.5,-2.8
COc1ccc(NC(=O)CS(=O)(=O)c2cn(CC(=O)N3CCCC3)c3ccccc23)c(OC)c1,28.7,-0.1,-2.9,-1.0,-5.7,-2.6
CCn1cc(-c2cc(C(F)(F)F)n3nc(C(=O)O)cc3n2)c(C)n1,6.0,0.3,7.0,-3.4,0.3,3.2
CCC(C)(C)NC(=O)COc1ccc(OCc2ccccc2)cc1,52.7,1.1,9.1,-2.7,-2.1,4.5
CCN(CC)C(=O)c1nc[nH]c1C(=O)N1CCN(c2ccccc2)CC1,·,1.9,30.3*,·,-2.3,·
CCOC(=O)CSc1nc2sc3c(c2c(=O)[nH]1)CCCC3,-41.8,0.3,-10.2,0.3,-1.1,1.4
CCOC(=O)c1cc(-c2ccccc2)sc1NC(=S)Nc1cccc(C)n1,-0.7,3.5,43.3*,-2.2,20.0,-2.2
COc1ccc(S(=O)(=O)Nc2cccc3c2O[C@H](CN(C)Cc2ccccc2)[C@@H](C)CN([C@H](C)CO)C3=O)cc1,·,3.2,4.5,·,6.7,·
Cc1cc(C(=O)CSc2nnc(-c3cccs3)n2Cc2ccccc2)c(C)n1C,89.7*,0.2,-1.6,4.2,4.1,2.1
O=C(N/N=C/c1c(F)cccc1Cl)c1cc(C2CC2)[nH]n1,-0.1,2.0,10.7,-0.5,-10.3,-1.8
Cn1c(CN2CCOCC2)nnc1SCC(N)=O,3.8,-0.8,3.4,2.0,3.3,-0.5
CC(C)Cn1c(N)c(C(=O)COC(=O)[C@H](C)NC(=O)c2ccccc2Cl)c(=O)n(C)c1=O,·,2.2,-4.9,0.6,-3.5,19.5*
Cc1onc(-c2c(F)cccc2Cl)c1C(=O)Nc1c(C)n(C)n(-c2ccccc2)c1=O,11.1,-2.9,4.9,1.2,-1.2,-0.9
COC(=O)Nc1ccc(S(=O)(=O)NC2CCCCC2)cc1,17.4,0.8,2.7,-0.6,2.2,0.4
O=C(Nc1ccc(Cc2ccncc2)cc1)c1cc([N+](=O)[O-])ccc1N1CCOCC1,37.0,3.3,3.4,-4.6,-3.4,5.3
COc1ccc(Cc2nnc(NC(=O)c3ccc(OC(C)=O)cc3)s2)cc1OC,29.5,0.1,-7.5,-4.8,-2.5,-9.6
CCOc1cc2[nH]c(=S)n(C(C)C)c(=O)c2cc1OCC,71.3*,4.3,-3.4,2.4,1.6,-0.3
CCn1c(-c2ccc(C)cc2)n[nH]c1=S,100.3*,-3.0,3.3,-1.8,-7.4,-1.6
Cc1ccc2cc(C(c3nnnn3C(C)(C)C)N3CCCCCC3)c(=O)[nH]c2c1 (centres undefined),101.7*,-0.5,7.2,-1.3,1.0,-0.1
COc1ccc(NC(=S)NNC(=O)C(C)n2nc(C)c([N+](=O)[O-])c2C)cc1 (centres undefined),68.4*,3.0,-5.8,-2.6,0.9,0.3
CC(=O)c1ccc(NC(=O)c2cccc(N3C(=O)c4ccccc4C3=O)c2)cc1,52.7,164.6,-11.4,0.8,58.8*,-4.3
O=C(c1cc(S(=O)(=O)N2CCN(c3ccccc3)CC2)ccc1Cl)N1CCCCCCC1,·,0.8,2.9,-0.2,10.4,2.5
SMILES,PHOSPHO1 block,HNF4A DNA FP,NRP1-CendR mod,TPT1 inhibitor,Rpn11 block,Fh CTSL1 inh
CCOC(=O)C1=C(C)N(CCCC(=O)O)C(=O)NC1c1ccccc1 (centres undefined),·,-0.8,29.9*,-0.9,1.3,-6.8
CCOc1ccc(CN2CCNC(=O)C2CC(=O)N(C)CC2CCOCC2)cc1 (centres undefined),36.4,-5.0,7.1,-1.2,0.5,4.4
CC1CCCC(C)N1C(=O)COC(=O)c1ccc(F)c(S(=O)(=O)N2CCOCC2)c1 (centres undefined),27.6,8.8,22.6*,0.7,4.8,-3.1
CC(C)(C)OC(=O)[C@H](CCCCN)NC(=O)c1nc[nH]c1C(=O)NCCCCCN,·,1.9,21.0*,-1.3,6.7,1.3
O=C(CC(C(=O)O)c1ccc(Cl)cc1)c1ccc(Br)cc1 (centres undefined),14.0,-3.0,6.5,-0.9,-5.1,5.9
CCC(C)(C)n1nnnc1C(c1cc2cc(C)ccc2[nH]c1=O)N1CCCC1 (centres undefined),9.7,1.4,-10.3,8.4,4.8,-1.8
Cc1cc(C(F)(F)F)nn1Cc1n[nH]c(=S)n1Cc1ccccc1,-13.3,3.5,-13.1,0.0,-1.1,-2.2
O=C(O)c1ccc(N2CCCCCC2)c(N2C(=O)c3ccccc3C2=O)c1,-25.3,0.2,25.7*,-5.5,-2.5,-2.7
COc1ccc(CNC(=O)C2CCN(C(=O)c3ccc(-c4ccccc4)cc3)CC2)cc1,27.3,2.1,9.7,0.3,9.0,0.8
O=C(CSc1nnc2scc(-c3ccccc3)n12)Nc1nsc(-c2ccccc2)n1,66.7*,10.3,-9.9,2.2,38.7,-4.5
CCOC(=O)C1=C(C)NC2=C(C(=O)CCC2)C1c1cccnc1 (centres undefined),35.7,-1.0,3.7,2.5,1.6,1.9
Cc1cccc(NC(=O)CNc2cc(C)ccc2C)c1,10.5,-1.9,8.9,-0.8,1.2,0.0
CCN(CC)C(=O)CSc1nc2ncccc2[nH]1,0.6,1.4,-5.3,-2.8,7.0,18.6*
CCOc1ccccc1NC(=O)Cn1c(=O)c(OCC)nc2cnccc21,22.3,-0.5,-1.9,-0.2,-1.6,-2.5
COC(=O)C1=C(C)N(c2ccc(F)cc2)C(=O)C1,-20.9,-7.7,10.5,-6.5,-6.4,-3.2
CCN1CCN(CCC(=O)Nc2cccc(C)c2)CC1,·,2.2,4.6,-1.4,-1.4,-3.0
O=C(CCC1CCN(C(=O)CC2=CCCCC2)CC1)NCc1ccc(F)cc1,·,5.2,-5.1,·,2.6,·
CC1=CC(C)C2(CO)COC(c3cccnc3)C1C2C (centres undefined),-8.9,0.2,27.3*,6.1,-6.2,-5.0
Cc1ccc2c(C)c(C(=O)NCc3ccc(S(N)(=O)=O)cc3)oc2c1C,4.9,-0.8,8.7,-9.3,-7.7,3.1

# Compound activity (PubChem BioAssay)
